Most compounds without a hit are left out; they make up all but 21% or so of the library.
RORg inh: inhibitors of mouse ROR gamma transcriptional activity; P51450; Drosophila S2 Gal4-RORgamma UAS-luciferase reporter, 20 h; Potency, µM (series often up to 53.6 µM), inactives show at the highest dose activity change, negative = inhibition, most hits filed as inhibitors; hit rate 5.4% among 310,000; note: potency is the fitted concentration of half-maximal effect; nearly all actives have a fitted effect of over 60% in size
Target sequence (P51450 whole entry, looked up, the tested form may be a part): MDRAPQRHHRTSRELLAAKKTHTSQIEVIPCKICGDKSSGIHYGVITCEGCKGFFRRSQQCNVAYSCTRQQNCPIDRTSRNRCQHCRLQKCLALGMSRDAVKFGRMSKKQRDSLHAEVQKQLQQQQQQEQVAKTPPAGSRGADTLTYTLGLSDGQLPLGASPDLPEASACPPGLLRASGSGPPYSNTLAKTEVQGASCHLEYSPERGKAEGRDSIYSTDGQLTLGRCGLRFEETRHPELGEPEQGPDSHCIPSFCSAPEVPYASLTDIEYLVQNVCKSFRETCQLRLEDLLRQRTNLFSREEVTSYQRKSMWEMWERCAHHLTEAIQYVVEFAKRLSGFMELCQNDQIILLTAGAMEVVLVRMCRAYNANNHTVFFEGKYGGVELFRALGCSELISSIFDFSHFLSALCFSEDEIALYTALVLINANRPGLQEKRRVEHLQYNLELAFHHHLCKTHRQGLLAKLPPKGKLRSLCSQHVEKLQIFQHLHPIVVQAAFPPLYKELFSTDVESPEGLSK
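A Gal4/UAS one-hybrid system in insect cells: metallothionein-promoter Gal4–ROR gamma fusion plus Photinus luciferase reporter. Copper sulfate 700 uM final, 20 hr ambient incubation, luminescent detection after 10 min with reagent.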
IL-1B inflam inh: inhibitors of inflammasome signaling (IL-1 beta secretion); THP-1 LPS/ATP IL-1B secretion, AlphaLISA, 16 h; active compounds read low; activity change, % at 57.5 µM; hit rate 4.7% among 360,000; in the data active = activity change below about -50%; inconclusive = mostly about -30% to -49%
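Secreted IL-1B measured by AlphaLISA bead assay after 16 h compound exposure of THP-1 cells; compounds (final up to 57.5 uM) added 1 h before LPS (250 ng/mL) and ATP (1.25 mM) stimulation; lower signal means less secretion.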
ELG1 DNA repair: ELG1-dependent DNA repair inhibition | HEK293T ELG1-luciferase reporter, luminescence, 16 h; DNA damage induced by 5-fluorouridine | Potency, µM (series often up to 46.1 µM), for the others: top-dose activity change, negative = inhibition, hits mostly inhibitors | hit rate 2.3% among 330,000 | AID 504467; note: potency is the fitted concentration of half-maximal effect; nearly all actives have a fitted effect of over 55% in size
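Cells (2,000 per well) received 5-fluorouridine plus test compound or DMSO and were incubated 16 hr at 37 °C, 5% CO2. Luciferase activity was read by luminescence 30 min after ONE-Glo addition; signal suppression marked inhibition of damage-induced ELG1 function.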
DT40 TDP1 no CPT: qHTS for Inhibitors of human tyrosyl-DNA phosphodiesterase 1 (TDP1): qHTS in cells in absence of CPT. hit rate 15% among 420,000. DT40 Tdp1-/- hTDP1 cells, no CPT, ATP luminescence, 48 h. Potency, µM (highest dose often 46.2 µM), for inactives: at the highest dose activity change, negative = growth inhibition, actives largely listed as inhibitors; note: potency is the fitted concentration of half-maximal effect; nearly all actives have a fitted effect of over 55% in size
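Chicken DT40 Tdp1-/- cells stably complemented with human TDP1 were seeded at 400 cells/well with DMSO in place of 20 nM camptothecin. After compound pinning, cells grew at least 48 hr at 37 °C; viability read by CellTiter-Glo luminescence.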
TDP1 cell CPT: DT40-hTDP1 cell growth loss with CPT; chicken DT40 Tdp1-/-;hTDP1 cells + 20 nM CPT, ATP luminescence, 48 h; Potency, µM (titrated, usually from 46.2 µM), for the others: at the top dose activity change, negative = growth inhibition, actives largely listed as inhibitors; hit rate 12% among 420,000; AID 686979; note: potency is the fitted concentration of half-maximal effect; nearly all actives have a fitted effect of over 55% in size
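Chicken DT40 Tdp1-/- cells complemented with human TDP1, 400 cells/well, exposed to compounds plus 20 nM camptothecin for at least 48 h at 37 C; viability read as ATP content by CellTiter-Glo luminescence.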
Gal4-VP16 FLuc: inhibits Gal4-VP16 luciferase reporter, ROR gamma counter-screen. hit rate 3.5% among 310,000. Drosophila S2 Gal4-VP16 UAS-luciferase, luminescence, 20 h. Potency, µM (highest dose often 53.6 µM), for inactives: at the top dose activity, negative = inhibition, most hits filed as inhibitors;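 note: Gal4-VP16 expression switched on by copper sulfate through the metallothionein promoter; potency is the fitted concentration of half-maximal effect; nearly all actives have a fitted effect of over 50% in size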
* marks the source's active call; other numbers are inactive results; ? = inconclusive; / = not tested or not shown; [ ] = remark or other dose. Unless noted, calls come from the whole dose curve; as a rule, active = well fitted curve in the direction sought with a large enough effect; inconclusive = small, poorly fitted or top-dose-only effect, or another doubt; inactive = no such curve, though single readings can be large; an effect the other way counts as inactive or inconclusive. % is set by controls: 0 for no effect and ±100 for the full control effect.

SMILES	RORg inh	IL-1B inflam inh	ELG1 DNA repair	DT40 TDP1 no CPT	TDP1 cell CPT	Gal4-VP16 FLuc
O=C(N/N=C/c1cn(CCOc2ccccc2)c2ccccc12)c1ccncc1	6.31µM*	14.1	-12.1%	-6.9%	1.4%	10µM*
CCCCCC1CCNCC1	/	/	/	8.91µM*	6.31µM*	/
COc1ccc(-n2ccc(-c3sc(NCc4cc(OC)c5c(c4)OCO5)nc3C)n2)cc1	/	/	/	?	-10.0%[9.04 µM]	/
COc1ccc(CN(C)C(=O)c2oc3ccccc3c2CSC)cc1F	?	0.3	4.3%	20.6µM*	23.1µM*	0.9%
Cc1ccc(-c2csc(NC(=O)c3c(C)noc3C)n2)s1	/	-10.0	?	4.11µM*	5.17µM*	/
O=C(NNC1=Nc2cccc3cccc1c23)c1ccccc1Br	0.708µM*	?	10.4%	?	?	1.12µM*
CC(C)Oc1cccc(C(=O)C2CCCN(Cc3ccc4nonc4c3)C2)c1 (stereo unspecified)	?	6.4	3.0%	-9.1%	-14.8%	-1.2%
CCOc1ccc(C(=O)N[C@H](C(=O)N2CCN(c3ncccn3)CC2)C(C)C)cc1	/	25.6	/	?	?	/
CCOC(=O)C(CCc1ccccc1)NC(C)C(=O)N1Cc2ccccc2CC1C(=O)O (stereo unspecified)	8.3%	/	/	/	/	-2.7%
C[C@@H]1CCCCO[C@H](CN(C)Cc2ccc3c(c2)OCO3)[C@@H](C)CN([C@H](C)CO)C(=O)c2cc(NC(=O)c3ccccc3)ccc2O1	/	?	/	14.6µM*	20.6µM*	/
COc1cc(-c2nc(C(=O)NCC3CCCO3)cc3c2[nH]c2ccccc23)cc(OC)c1OC (stereo unspecified)	?	-18.1	?	7.31µM*	5.8µM*	-16.9%
CCC(C)CN1C(=O)CN(S(C)(=O)=O)CC1(C)C(=O)Nc1c(C)cccc1C (stereo unspecified)	/	0.0	/	2.3%	-24.3%	/
Cc1ccc(Nc2cc(C)nn2-c2nc(C)cc(=O)[nH]2)cc1	0.178µM*	-110.3*	?	0.562µM*	0.794µM*	0.631µM*
CCOC(OCC)c1nc(N)[nH]c(=O)c1CCCCc1ccccc1	/	36.2	/	16.4µM*	23.1µM*	/
CC(/C=N/n1cnnc1)=C\c1ccccc1	24.6%	3.2	/	-8.4%	-14.2%	-5.2%
S=c1[nH]nc(-c2cc(-c3ccsc3)n[nH]2)n1-c1cccc2ccccc12	?	0.2	20.3%	29.1µM*	?	-0.7%
O=C1C(c2ccc(C(F)(F)F)cc2)=C(Nc2ccc(Cl)cc2)c2ccccc21	/	/	/	11.6µM*	16.4µM*	/
CCOc1ccc(NC(=O)C(=O)c2cc(C)n(-c3cc(C)cc(C)c3)c2C)cc1	/	/	/	20.6µM*	?	/
COc1ccc([C@H]2CC(=O)C=C(c3ccc(CNC(=O)OC(C)(C)C)cc3)C2)cc1	/	-8.2	?	23.1µM*	?	/
CCCCOC(=O)/C(C#N)=C\c1ccc(-c2ccc(Cl)cc2)o1	/	/	/	?	-13.3%	/
COc1c(Cl)ccc(Cl)c1C(=O)NC(=O)N1CCOCC1	-12.5%	18.2	20.8%	-2.9%	0.6%	3.9%
COc1ccc(S(=O)(=O)n2cnc(C)c2)cc1	-23.9%	-9.8	0.6%	-26.5%	-7.8%	4.5%
COc1ccc(S(=O)(=O)N2CCOC2CNC(=O)C(=O)NCCc2ccccc2)cc1 (stereo unspecified)	20.0%	-0.8	20.6µM*	?	?	-4.2%
O=c1[nH]c(/C(Cl)=C/c2cc(Cl)ccc2O)nc2cc(Cl)ccc12	10.7%	-104.8*	?	13µM*	13µM*	-4.5%
Cc1[nH]n(-c2ccccc2)c(=O)c1C(C[N+](=O)[O-])c1ccc(Br)cc1 (stereo unspecified)	?	-15.0	-24.9%	9.2µM*	11.6µM*	-26.5%
SMILES	RORg inh	IL-1B inflam inh	ELG1 DNA repair	DT40 TDP1 no CPT	TDP1 cell CPT	Gal4-VP16 FLuc
CC1(C)NC(C(=O)O)Cc2c1[nH]c1ccccc21 (stereo unspecified)	0.7%	0.8	9.7%	2.2%	14.1%	-15.1%
Cc1cccc(C(=O)N(c2ccccn2)C(C)c2ccco2)c1 (stereo unspecified)	-30.2%	10.7	-21.1%	?	?	0.4%
O=C(NCc1ccc(Cl)cc1)c1cccc(S(=O)(=O)N2CCCC2)c1	/	0.0	?	-27.0%	?	/
CSc1ccc(CNC(=O)C2(C)CCCN(C(C)=O)C2)cc1 (stereo unspecified)	/	0.0	/	0.2%	-13.6%	/
CCCCOc1ccc(C(=O)N/C(=C/c2cccc([N+](=O)[O-])c2)C(=O)O)cc1	-7.0%	-61.8*	0.6%	-25.5%	-7.3%	-1.7%
CCCSc1ccc([C@@H]2[C@H]3C(=O)N(CC)C(=O)[C@H]3[C@]3(C(=O)OC)CCCN23)cc1	/	5.4	13.0%	?	?	/
Cc1ccc(CCNC(=O)c2cc3sccc3n2Cc2ccc(F)cc2)cc1	/	/	/	?	-19.8%	/
COc1ccc(OCCn2cc(C=O)c3ccccc32)cc1	?	-9.9	?	?	?	-23.2%
CCCC(=O)Nc1ccc(NC(=S)NC(=O)c2cccs2)cc1	?	-14.8	-9.3%	-8.8%	-15.2%	?
CCCCCCCn1c(=N)n(CC(O)c2ccco2)c2ccccc21 (stereo unspecified)	-26.9%	0.0	?	4.61µM*	3.66µM*	-6.5%
Cc1ccc2c(c1)c1nc3ccccc3nc1n2CCN1CCOCC1	-6.8%	-58.3*	-27.9%	18.4µM*	?	-15.8%
Cc1cc(N=Cc2c(O)n(-c3cccc(Cl)c3)c(=O)c3ccccc23)no1	14.7%	0.0	18.4µM*	20.6µM*	11.6µM*	-3.1%
COCCOC(=O)C1=C(C)NC(=O)NC1/C=C/c1ccccc1 (stereo unspecified)	21.4%	10.5	-5.9%	13.8%	7.4%	4.7%
CCOc1cc(N2CCOCC2)c(OCC)cc1NC(=O)c1cc(-c2ccco2)nc2ccccc12	-98.4%	-4.5	2.59µM*	23.1µM*	?	?
Nc1cc([N+](=O)[O-])ccc1OCc1ccccc1	/	6.6	/	?	18.4µM*	/
c1cnc(SCCOc2cccc3ccccc23)nc1	?	-8.5	?	-14.3%	-7.9%	?
CCOC(=O)/C(=C\c1cccnc1)C(=O)c1cc(C(C)=O)c(Nc2ccccc2)s1	3.55µM*	-103.5*	?	1.84µM*	2.06µM*	4.47µM*
O=C(Nc1ccc(F)cc1)c1cc(-c2ccccn2)nc2c(Cl)cccc12	12.6µM*	0.0	2.6%	-0.4%	?	-24.4%
CC(=O)c1ccc(OC2(C)CCN(Cc3cc4ccccc4[nH]3)C2)cc1 (stereo unspecified)	/	17.2	/	8.2µM*	4.11µM*	/

Source: PubChem BioAssay
